Assay results from PubChem BioAssay (NCATS).
Records with an inconclusive call do not appear. Activity calls are given as the source filed them. Calls follow the shape of the dose curve; as a rule, active = well fitted curve in the direction sought with a large enough effect; inconclusive = small, poorly fitted or top-dose-only effect, or another doubt; inactive = no such curve, though single readings can be large; an effect the other way counts as inactive or inconclusive.

Legend:
[1] = Quantitative High-Throughput drug screen in 47 multiple myeloma cell lines against the NCATS MIPE library collection: AMO1_DSMZ cell viability assay (AID 1918927; also: nearly all actives have a fitted effect of over 30% in size)
Summary of the method: (§1)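 qHTS of the MIPE 4.0 collection: 500 myeloma cells/well, 48 h drug exposure at 37C in 5% CO2, then CellTiter-Glo for 5 min at room temperature before luminescence reading.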

[2] = Quantitative High-Throughput drug screen in 47 multiple myeloma cell lines against the NCATS MIPE library collection: ARP1_JJKsccF8 cell viability assay (AID 1918928; also: nearly all actives have a fitted effect of over 40% in size)
Summary of the method: (§2)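 Cell viability inhibition in this qHTS is measured via ATP content (CellTiter-Glo) after 48 h drug exposure at 37 °C. Wells hold 500 cells; DMSO-treated wells define 100% and medium-only wells 0%.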

[3] = Quantitative High-Throughput drug screen in 47 multiple myeloma cell lines against the NCATS MIPE library collection: ARD_JJKsccE7 cell viability assay (AID 1918929)
Summary of the method: as §1

[4] = Quantitative High-Throughput drug screen in 47 multiple myeloma cell lines against the NCATS MIPE library collection: Karpas620_DSMZ cell viability assay (AID 1918959); also: nearly all actives have a fitted effect of over 30% in size
Summary of the method: (§3)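 Myeloma cells (500 per well) were exposed to MIPE 4.0 compounds by pin transfer and incubated 48 hours at 37C, 5% CO2. Viability was read as ATP by CellTiter-Glo luminescence, normalised to DMSO (100%) and media-only (0%) wells.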

[5] = Quantitative High-Throughput drug screen in 47 multiple myeloma cell lines against the NCATS MIPE library collection: KMM1_JCRB cell viability assay (AID 1918960); also: nearly all actives have a fitted effect of over 30% in size
Summary of the method: as §2

[6] = Quantitative High-Throughput drug screen in 47 multiple myeloma cell lines against the NCATS MIPE library collection: KHM11_PLB cell viability assay (AID 1918962); also: nearly all actives have a fitted effect of over 35% in size
Summary of the method: as §3

[7] = Quantitative High-Throughput drug screen in 47 multiple myeloma cell lines against the NCATS MIPE library collection: JIM3_ECACC cell viability assay (AID 1918963; also: nearly all actives have a fitted effect of over 35% in size)
Summary of the method: as §3

[8] = Quantitative High-Throughput drug screen in 47 multiple myeloma cell lines against the NCATS MIPE library collection: JIM1_ECACC cell viability assay (AID 1918964)
Summary of the method: as §1

[9] = Quantitative High-Throughput drug screen in 47 multiple myeloma cell lines against the NCATS MIPE library collection: INA6_PLB cell viability assay (AID 1918965; also: nearly all actives have a fitted effect of over 55% in size)
Summary of the method: (§4)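 CellTiter-Glo ATP luminescence gave viability after 48 h compound treatment at 37C of 500 multiple myeloma cells per well. Normalisation used DMSO-only wells as 100% and media-only wells as 0% viability; primary qHTS of approved and investigational drugs.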

[10] = Quantitative High-Throughput drug screen in 47 multiple myeloma cell lines against the NCATS MIPE library collection: JJN3_DSMZ cell viability assay (AID 1918966; also: nearly all actives have a fitted effect of over 50% in size)
Summary of the method: as §1

[11] = Quantitative High-Throughput drug screen in 47 multiple myeloma cell lines against the NCATS MIPE library collection: H1112_PLB cell viability assay (AID 1918967; also: nearly all actives have a fitted effect of over 30% in size)
Summary of the method: as §1

[12] = Quantitative High-Throughput drug screen in 47 multiple myeloma cell lines against the NCATS MIPE library collection: Karpas25_ECACC cell viability assay (AID 1918968; also: nearly all actives have a fitted effect of over 35% in size)
Summary of the method: as §1

[13] = Quantitative High-Throughput drug screen in 47 multiple myeloma cell lines against the NCATS MIPE library collection: KMS27_JCRB cell viability assay (AID 1918970); also: nearly all actives have a fitted effect of over 30% in size
Summary of the method: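 CellTiter-Glo luminescence after 48 h drug exposure at 37 °C; 500 cells/well, 1536-well format, pin-tool compound addition; DMSO = 100%, media-only = 0% viability.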

[14] = Quantitative High-Throughput drug screen in 47 multiple myeloma cell lines against the NCATS MIPE library collection: KMS12BM_JCRB cell viability assay (AID 1918971); also: nearly all actives have a fitted effect of over 35% in size
Summary of the method: (§5)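 Luminescent ATP measurement with CellTiter-Glo gives viability, scaled between DMSO-only wells (100%) and media-only wells (0%). Cells, 500 per well, faced library compounds for 48 hours at 37C.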

[15] = Quantitative High-Throughput drug screen in 47 multiple myeloma cell lines against the NCATS MIPE library collection: KMS12PE_JCRB cell viability assay (AID 1918972); also: nearly all actives have a fitted effect of over 30% in size
Summary of the method: as §4

[16] = Quantitative High-Throughput drug screen in 47 multiple myeloma cell lines against the NCATS MIPE library collection: KMS26_JCRB cell viability assay (AID 1918975); also: nearly all actives have a fitted effect of over 45% in size
Summary of the method: as §5

[17] = Quantitative High-Throughput drug screen in 47 multiple myeloma cell lines against the NCATS MIPE library collection: Karpas417_ECACC cell viability assay (AID 1918961); settings: Karpas417 myeloma viability, CellTiter-Glo ATP luminescence, 48 h; viability (% of DMSO): at 45.8 µM (top of the series)
Summary of the method: as §4

[18] = Quantitative High-Throughput drug screen in 47 multiple myeloma cell lines against the NCATS MIPE library collection: KMS20_JCRB cell viability assay (AID 1918973); also: nearly all actives have a fitted effect of over 45% in size
Summary of the method: as §1

[19] = Quantitative High-Throughput drug screen in 47 multiple myeloma cell lines against the NCATS MIPE library collection: KMS21BM_JCRB cell viability assay (AID 1918974); settings: ATP luminescence, 48 h; viability: at 45.8 µM (top of the series) unless noted
Summary of the method: as §1

[20] = Quantitative High-Throughput drug screen in 47 multiple myeloma cell lines against the NCATS MIPE library collection: MMM1_PLB cell viability assay (AID 1918976); also: nearly all actives have a fitted effect of over 35% in size
Summary of the method: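 ATP-based CellTiter-Glo luminescence after 48 h drug exposure (37 °C, 5% CO2) of 500 myeloma cells per well. DMSO-only wells set 100% viability, media-only wells 0%; MIPE 4.0 library added by pin tool.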

Measured: Potency
Potency is read from the fitted curve at half-maximal effect.

Cc1ccc(F)c(NC(=O)Nc2ccc(-c3cccc4[nH]nc(N)c34)cc2)c1
active: [1] 10.5 µM | [2] 26.4 µM | [3] 3.32 µM | [4] 20.9 µM | [5] 4.18 µM | [6] 8.33 µM | [7] 7.43 µM | [8] 1.87 µM | [9] 16.6 µM | [10] 18.7 µM | [11] 10.5 µM | [12] 26.4 µM | [13] 10.5 µM | [14] 26.4 µM | [15] 8.33 µM | [16] 23.5 µM

Oc1ccc(C2=Cc3ccc(O)cc3OC2)cc1
active: [1] 2.64 µM | [2] 4.18 µM | [3] 1.66 µM | [5] 2.64 µM | [17] 2.64 µM | [8] 3.32 µM | [9] 0.662 µM | [10] 1.48 µM | [12] 1.48 µM | [13] 2.09 µM | [14] 2.96 µM | [18] 3.32 µM | [19] 2.35 µM | [20] 5.26 µM

O=c1c(-c2ccc(O)cc2)coc2cc(O[C@@H]3O[C@H](CO)[C@H](O)[C@H](O)[C@H]3O)ccc12
inactive: [1] | [3] | [4] | [8] | [10] | [11] | [14] | [15] | [16]
active: [2] 3.72 µM

Cc1ccc(C(C)(O)c2nc3ccccc3s2)c(C)c1 (stereo not given)
inactive: [2] | [3] | [4] | [17] | [7] | [9] | [10] | [11] | [15] | [18]
active: [1] 20.9 µM

O=C1c2ccccc2-[n+]2ccc3c([nH]c4ccccc43)c21
active: [1] 5.9 µM | [2] 2.09 µM | [3] 7.43 µM | [4] 3.72 µM | [5] 3.72 µM | [17] 8.33 µM | [6] 2.35 µM | [7] 0.59 µM | [8] 3.72 µM | [9] 1.18 µM | [10] 1.48 µM | [11] 5.26 µM | [12] 0.418 µM | [13] 2.64 µM | [14] 2.09 µM | [15] 5.26 µM | [18] 1.05 µM

CC(C)OC(=O)CCCC=CC[C@@H]1[C@H](C=C[C@@H](O)COc2cccc(C(F)(F)F)c2)[C@H](O)C[C@@H]1O
active: [2] 20.9 µM | [6] 23.5 µM | [7] 20.9 µM | [11] 18.7 µM | [20] 14.8 µM
inactive: [1] | [3] | [4] | [5] | [8] | [15]

C=C1C(=O)[C@@]23C(CC[C@@H]1[C@H]2O)[C@@]12CO[C@]3(O)[C@@H](O)[C@@H]1C(C)(C)CC[C@@H]2O (stereo not given in full)
active: [1] 1.48 µM | [2] 5.9 µM | [3] 1.48 µM | [4] 0.935 µM | [5] 2.35 µM | [7] 10.5 µM | [8] 1.05 µM | [9] 1.18 µM | [10] 2.09 µM | [11] 18.7 µM | [12] 2.35 µM | [13] 1.87 µM | [14] 9.35 µM | [15] 2.09 µM | [18] 2.35 µM | [16] 2.64 µM

NS(=O)(=O)c1cccc2c1C(=O)c1cccc(O)c1C2=O
active: [1] 0.166 µM | [2] 0.332 µM | [3] 0.264 µM | [4] 0.148 µM | [17] 0.148 µM | [6] 0.662 µM | [7] 0.187 µM | [8] 0.209 µM | [9] 0.148 µM | [10] 0.264 µM | [11] 0.526 µM | [13] 0.209 µM | [14] 1.05 µM | [15] 0.264 µM | [18] 0.132 µM | [19] 0.148 µM | [16] 0.662 µM | [20] 0.264 µM

Cc1[nH]c(C=C2C(=O)Nc3ccc(S(=O)(=O)Cc4c(Cl)cccc4Cl)cc32)c(C)c1C(=O)N1CCC[C@H]1CN1CCCC1
active: [1] 26.4 µM | [2] 23.5 µM | [3] 9.35 µM | [5] 18.7 µM | [17] 1.48 µM | [6] 8.33 µM | [7] 18.7 µM | [8] 7.43 µM | [9] 3.32 µM | [10] 23.5 µM | [11] 14.8 µM | [13] 2.64 µM | [14] 23.5 µM | [15] 2.64 µM | [18] 0.743 µM | [19] 4.69 µM

CC(C)(C)c1cc(C(=O)O)c(NC(=O)Nc2ccc3[nH]ncc3c2)s1
inactive: [1] | [2] | [3] | [4] | [5] | [7] | [8] | [11] | [13] | [20]

COc1ccc(-c2oc3c(CC=C(C)C)c(OC4O[C@H](CO)[C@@H](O)[C@H](O)[C@@H]4O)cc(O)c3c(=O)c2OC2O[C@@H](C)[C@H](O)[C@@H](O)[C@@H]2O)cc1 (stereo not given in full)
active: [1] 8.33 µM | [2] 16.6 µM | [3] 9.35 µM | [4] 11.8 µM | [17] 10.5 µM | [7] 20.9 µM | [9] 33.2 µM | [10] 18.7 µM | [11] 23.5 µM | [12] 20.9 µM | [13] 11.8 µM | [14] 18.7 µM | [15] 8.33 µM | [19] 9.35 µM | [16] 23.5 µM | [20] 23.5 µM
